# Giardia kill = Giardia lamblia killing. Giardia lamblia trophozoite viability. 0.15% of 340,000 active. activity change, % at 7.66 µM, hits read low; in the data active = activity change below about -80%; inconclusive = between about -30% and that limit;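 also: parasites exposed to compound for two days anaerobically before the ATP read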
#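 Trophozoite viability was measured as ATP-dependent luminescence, read 15-30 min after reagent addition. Before that, parasites at 100 cells/well were exposed to compounds for 48 h, anaerobically, at 37 deg C.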
# MCF10A rerep = DNA re-replication induction in MCF 10a cells. MCF 10A DNA re-replication, Hoechst nuclear intensity, 48 h. Potency, µM (doses to about 46.1 µM), actives largely listed as activators. 2.9% of 350,000 active; also: nearly all actives have a fitted effect of over 50% in size
# KB-V1 cytotox = kills drug-selected multidrug resistant KB-V1 cells. KB-V1 MDR cells viability, CellTiter-Glo, 72 h. Potency, µM (titrated, usually from 46.1 µM), hits mostly cytotoxic. 3.4% of 400,000 active. AID 1347076; also: nearly all actives have a fitted effect of over 60% in size
#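 In this primary screen, KB-V1 cells overexpressing P-gp are incubated with library compounds (lowest to highest concentration) for 72 h at 37 degrees C before a luminescent ATP viability read.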
# S-ASM inh = human S-ASM enzyme inhibition | P17405 | placental ASM, HMU-PC fluorogenic substrate, 60 min | Potency, µM (series often up to 57.5 µM), most hits filed as inhibitors | 0.006% of 340,000 active | AID 504937
# Target sequence (P17405 47-631 limits assumed): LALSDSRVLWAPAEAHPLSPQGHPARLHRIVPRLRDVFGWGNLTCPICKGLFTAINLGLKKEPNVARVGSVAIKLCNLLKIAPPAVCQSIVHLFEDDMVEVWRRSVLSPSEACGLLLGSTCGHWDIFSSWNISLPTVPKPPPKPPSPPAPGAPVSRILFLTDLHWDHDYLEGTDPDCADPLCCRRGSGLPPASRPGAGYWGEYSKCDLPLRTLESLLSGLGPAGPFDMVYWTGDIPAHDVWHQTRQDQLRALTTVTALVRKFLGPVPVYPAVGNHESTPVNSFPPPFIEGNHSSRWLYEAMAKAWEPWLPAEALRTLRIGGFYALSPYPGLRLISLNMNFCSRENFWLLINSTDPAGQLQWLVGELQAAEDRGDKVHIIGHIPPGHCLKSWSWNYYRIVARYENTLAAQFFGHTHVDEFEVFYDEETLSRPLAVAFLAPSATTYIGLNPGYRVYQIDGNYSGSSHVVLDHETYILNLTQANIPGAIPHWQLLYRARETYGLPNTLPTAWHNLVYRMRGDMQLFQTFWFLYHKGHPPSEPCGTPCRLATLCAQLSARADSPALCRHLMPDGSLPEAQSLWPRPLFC
#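 Fluorescence read-out (Ex 386 nm, Em 447 nm) after stopping the reaction at pH 10. Enzyme: ASM from human placenta; substrate HMU-PC0, 9 uM final; 60 min, 37 °C. Compound preincubation 10 min, ambient temperature.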
# SW480 rereplic = DNA re-replication induction in SW480 cells; SW480 DNA re-replication, Hoechst DNA content imaging, 48 h; AID 624297; Potency, µM (series often up to 46.1 µM), hits mostly activators; 1.8% of 340,000 active; also: nearly all actives have a fitted effect of over 55% in size
#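 Hoechst fluorescence of nuclei (405 nm excitation, 500-530 nm emission) measured by plate-scanning imager after 48 hr compound exposure at 37 C; re-replication scored as increased number of nuclei with elevated intensity.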
# KB-3-1 tox = kills parental KB-3-1 adenocarcinoma cells; Potency, µM (series often up to 46.1 µM), actives largely listed as cytotoxic; 1.4% of 400,000 active; KB-3-1 viability, CellTiter-Glo ATP luminescence, 72 h; also: nearly all actives have a fitted effect of over 60% in size
#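 Cells are dispensed, compounds pinned in, plates held at 37 °C for 72 h, then CellTiter-Glo is added and luminescence read after 10 minutes. Cell line: parental KB-3-1 in phenol-red-free DMEM, 10% FBS.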
# Hits are given with their value; n = inactive; u = inconclusive; x = no result shown. Shown are actives, neighbours in structure and some others; about 6.9% of the full set was active somewhere. Unless noted, calls follow the shape of the dose curve; as a rule, active = well fitted curve in the direction sought with a large enough effect; inconclusive = small, poorly fitted or top-dose-only effect, or another doubt; inactive = no such curve, though single readings can be large; an effect the other way counts as inactive or inconclusive.
SMILES,Giardia kill,MCF10A rerep,KB-V1 cytotox,S-ASM inh,SW480 rereplic,KB-3-1 tox
COc1ccc(Nc2ncnc3onc(-c4ccc(Cl)cc4)c23)cc1Cl,x,x,n,x,x,10µM
CCN(c1ccccc1)S(=O)(=O)c1ccc(OC)c(NC(=O)C2CCC2)c1,n,18µM,x,n,u,x
COc1ccc(CCSc2n[nH]c(C(C)C)n2)cc1,x,x,u,x,x,n
CCOc1cc(/C=C\c2[nH]c(=O)[nH]c(=O)c2[N+](=O)[O-])ccc1OC(C)CC (configuration not stated),n,u,n,u,23.1µM,n
COc1ccc(C(C)=O)cc1Cn1c(C)c(C(=O)NCc2cccc(C(F)(F)F)c2)sc1=O,x,x,18.4µM,x,x,u
CCOc1cc(/C=N/O)cc(Br)c1OCC(=O)NCc1ccccc1,n,n,n,n,n,n
Cc1ccc(COc2ccc(CNCCCN3CCCCCC3=O)cc2)cc1,n,u,n,n,18.4µM,u
CCc1ccc(C(=O)CN2C(=O)NC3(CCCCCC3)C2=O)cc1,n,u,n,n,n,n
O=c1oc2ccc3ccccc3c2cc1-c1nc2ccccc2o1,n,u,n,n,18.4µM,n
CCc1cccc(NC(=O)Cc2ccc(OC)c(OC)c2)c1,n,n,16µM,n,n,u
CCOc1cc(/C=N/O)ccc1OCc1ccc([N+](=O)[O-])cc1,n,n,n,n,n,n
COc1ccccc1NC(=O)CSCc1nc2ccccc2[nH]1,n,n,20.6µM,n,n,n
Cn1c(=O)cc(SCC(=O)N2CCN(c3ccccc3F)CC2)c2ccc(Cl)cc21,x,x,n,x,x,n
O=C(Nc1ccn(CCCN2CCN(Cc3cccc4ccccc34)CC2)c(=O)n1)OCc1ccccc1,x,x,18µM,x,x,u
CCCCOc1ccc(-c2nnn(CC(=O)NCc3ccco3)n2)cc1,n,n,4.1µM,n,n,u
N=C1/C(=C/c2ccc(-c3cccc(C(=O)O)c3)o2)C(=O)N=C2SC=C(c3ccccc3)N12,n,5.8µM,n,n,n,n
Cc1c(C)c2c(cc(C)c3c(-c4ccc(Br)cc4)coc32)oc1=O,x,x,n,x,x,n
O=C(NCCc1ccc(Cl)cc1)C(=O)NCC(c1cccs1)S(=O)(=O)c1ccccc1 (configuration not stated),x,x,n,x,x,n
COc1cccc(/C=C/C(=O)NNC(=O)CCN2CCN(Cc3ccccc3)CC2)c1,n,u,n,n,3.66µM,23.1µM
CCC(=O)Nc1c(C#N)c2nc3ccccc3nc2n1C1CCCCC1,n,u,n,n,u,n
COc1cccc2c1C(CO)N1C(C#N)C3CC(C(=O)O)C(C1C2)N3C (configuration not stated),u,n,0.21µM,n,0.92µM,0.026µM
COc1ccc(S(=O)(=O)Nc2ccc3cn[nH]c3c2)cc1C,n,n,u,n,n,n
COc1ccc(OC)c(C2=Nn3c(nnc3-c3ccncc3)SC2)c1,n,n,n,n,u,n
CN(C(=O)COc1ccccc1C(=O)NCCc1ccccc1)c1ccccc1,n,n,5.17µM,n,n,n
COc1ccccc1COCC(O)CNCCc1ccc(C(F)(F)F)cc1 (configuration not stated),n,n,n,n,u,n
SMILES,Giardia kill,MCF10A rerep,KB-V1 cytotox,S-ASM inh,SW480 rereplic,KB-3-1 tox
CCCCOC(=O)c1ccc(NC(=O)Cc2coc3ccc(C(C)C)cc23)cc1,x,x,n,x,x,n
COC1=CC(=O)c2c(ccc3ncnc(N)c23)C1=O,n,n,1.84µM,n,u,2.06µM
COc1ccccc1-c1nnc(C2CCN(C(=O)c3cccc(Cl)c3)CC2)o1,x,x,u,x,x,n
Cc1cc(-c2ccc(N3CCOCC3)cc2)nc2ccccc12,n,20.6µM,n,n,u,n
CCOC(=O)C1CCCN(Cc2cc(Br)ccc2OC)C1 (configuration not stated),n,n,n,n,n,n
CC(=O)NC(=S)Nc1ccc(-c2nc3ccc(C)cc3s2)cc1,n,n,n,n,n,n
CC1=C(SCc2ccccc2)C(=O)c2ccccc2C1=O,n,3.7µM,u,n,3.7µM,u
CNC(=O)c1c(NC(=O)c2ccc(S(=O)(=O)N3CCCC(C)C3)cc2)sc2c1CCC2 (configuration not stated),x,x,u,x,x,n
Cc1ccc(Cl)cc1N1CCN(S(=O)(=O)c2ccc3c(c2)CCN3C(=O)C2CCC2)CC1,x,x,n,x,x,n
Cn1c(=O)c2c(ncn2Cc2cccc(Cl)c2)n(C)c1=O,n,n,u,n,n,u
CN(C)S(=O)(=O)c1ccc(C(=O)NCCSc2c(-c3ccc(Cl)cc3)[nH]c3ccccc23)cc1,x,x,n,x,x,n
Cc1cc(C(F)(F)F)n2nc(-c3ccc(Br)cc3)cc2n1,x,x,u,x,x,n
Cc1ccc(S(=O)(=O)CCC(=O)c2ccc(O)cc2O)cc1,n,18µM,n,n,u,u
COc1ccc(NC(=O)NCCN2CCCCC2)cc1,n,n,n,n,n,n
Cc1ccc2nc(N3C(=O)C(O)=C(C(=O)c4ccco4)C3c3cccs3)sc2c1 (configuration not stated),n,20.6µM,13µM,n,u,n
Cc1ccc(C(C)NC(=O)CSc2ccc(S(=O)(=O)N3CCOCC3)cn2)cc1C (configuration not stated),n,n,18µM,n,n,n
O=C1CC(/C=C/c2ccccc2)(C(=O)NC2CCCC2)N1c1ccc(S(=O)(=O)N2CCCC2)cc1 (configuration not stated),n,u,2.9µM,n,n,n
COc1ccc(C(C)=O)cc1Cn1c(C)c(C(=O)NCc2cccc(C)c2)sc1=O,x,x,u,x,x,n
Cc1ccc(C)c(S(=O)(=O)N2CCN(C(=O)Cc3c(F)cccc3Cl)CC2)c1,n,n,7.3µM,n,n,n
COc1ccc(S(=O)(=O)N2CCOCC2)cc1NC(=O)c1ccccc1C,n,n,n,n,n,n
O=C(NCc1ccc2c(c1)OCO2)C1CCN(c2ccc(S(=O)(=O)N3CCCC3)cc2)CC1,n,n,2.59µM,n,n,u
O=C(CSc1nncn1-c1ccccc1)Nc1cc(Cl)cc(Cl)c1,n,n,n,n,n,n
COc1ccc(-c2c(-c3ccsc3)oc3ccc(N4CCOCC4)cc23)cn1,u,18µM,n,n,n,n
COc1ccc(/C=C2\SC(=S)N(CCCC(=O)N3CCOCC3)C2=O)cc1OC,n,n,u,n,n,u
COC(=O)c1c(-c2c(Cl)cccc2Cl)noc1C(=O)NN,n,n,n,n,n,n
COc1ccc(C(C#N)=Cc2ccc(NC(C)=O)cc2)cc1,n,16.4µM,n,n,u,n

# Screening data: PubChem BioAssay, National Center for Advancing Translational Sciences (NCATS)
